Screen size: about 13,000 compounds; about 3,200 (25%) showed an effect of 50% or more. The list shows a part of the results.

This note sets out measurements from PMC4552634, “A New Set of Chemical Starting Points with Plasmodium falciparum Transmission-Blocking Potential for Antimalarial Drug Discovery” (PLoS ONE, 2015).

For the test, the system named is P. falciparum stage V gametocytes. The arrangement: BacTiter-Glo ATP luminescence viability of purified stage V gametocytes in 384-well plates, per cent inhibition versus DMSO. The conditions noted are these: 48 h, 5 µM; inhibitor.
`CCOC(=O)c1[nH]c(-c2ccc(-c3ccccc3)cc2)nc1N` [TCMDC-131797]: the “% Inhibition” value is on record as -4.943%.
Consider `COc1ccc(NC(=O)/C=C/c2ccccc2Cl)cc1OCCN1CCN(c2ccncc2)CC1` [TCMDC-140732], for which the “% Inhibition” value is 4.813%.
With `O=C(Nc1cccc(-c2cccc(CN3CCCC3)c2)c1)c1ccc(Cl)cc1` [TCMDC-132654] the figure was 19.28%; with `CCc1c(C)nc2nc(Cc3cccc(F)c3)nn2c1N1CCN(c2ccccn2)CC1` [TCMDC-124593], 5.465%.
With `N#Cc1ccc2nc(-c3ccccc3)[nH]c2c1` [TCMDC-137223] the figure was 19.91%.
To `Cc1ccccc1N1CCN(c2ccc(C(=O)Nc3ccccc3)cc2)CC1` [TCMDC-134565] belongs 28.84%.
For `Cc1c(Cl)cccc1NC(=S)NN=Cc1ccccn1` [TCMDC-125487], the “% Inhibition” value was 106.6%.
With `COc1cc2c(cc1OC)CN(c1cc(N)c3cc(OC)c(OC)cc3n1)CC2.CS(=O)(=O)O` [TCMDC-131968] the figure was 54.76%.
With `Cc1ccc(-n2nc3ccc(NC(=O)c4ccc([N+](=O)[O-])o4)cc3n2)cc1C` [TCMDC-123655] the figure was 20.82%.
To `CCOC(=O)c1ccc(NC(=O)NNC(=O)c2ccc(CCN3CCC(c4nc(COCC(F)(F)F)c(-c5ccc(F)cc5)o4)CC3)cc2)cc1` [TCMDC-131907] belongs 11.96%; to `O=C(Nc1ccccc1O)c1ccc(S(=O)(=O)c2ccc(Cl)cc2)cc1` [TCMDC-123689], 47.63%.
`FC(F)(F)c1ccc2[nH]c(-c3ccc(-c4cccc(CNCCc5ccncc5)c4)s3)nc2c1.O=C(O)C(F)(F)F` [TCMDC-132849]: the “% Inhibition” value is given as -1.104%.
For `CCCOC(=O)C1=C(C)NC2=C(C(=O)CC(c3ccc(OC)c(OC)c3)C2)C1c1cccc(O)c1` (stereo not drawn) [TCMDC-125632], the “% Inhibition” value is recorded as 53.3%.
With `Brc1cc(CNCCCNc2nc3ccccc3[nH]2)sc1Br` [TCMDC-139801] the figure was 12.5%.
With `Cc1cccc(OCC(=O)Nc2cccc(NC(=O)COc3cccc(C)c3)n2)c1` [TCMDC-123837] the figure was 22.25%.
With `Cc1ccc(O)cc1Nc1ccnc2cc(-c3csc(CN4CCN(C)CC4)n3)ccc12` [TCMDC-138459] the figure was 29.46%; with `O=C(NCCc1ccccc1F)c1ccc(N2CCN(c3ccncc3)CC2)cn1` [TCMDC-135154], -6.834%.
`CC(C)c1ccc(NS(=O)(=O)c2cccc(C(=O)NC3CCN(CC4CCCCC4)CC3)c2)cc1` [TCMDC-136739]: the “% Inhibition” value came out at -17.03%.
Consider `CN1CCCN(Cc2ccc(-c3ccc(NC(=O)c4cccc(C#N)c4)cc3)cc2)CC1` [TCMDC-132594], for which the “% Inhibition” value is listed as -1.455%.
To `O=C(C1COc2ccccc2O1)N(CCCn1ccnc1)Cc1csc(-c2ccc(CNCc3ccccc3)cc2)n1` (centres unmarked) [TCMDC-141813] belongs 25.07%.
To `FC(F)c1nc2ccccc2n1-c1nc(N2CCOCC2)nc(N2CCOCC2)n1` [TCMDC-137004] belongs 98.45%; to `COC(=O)c1ccc(OCC(C)NCC(O)c2cccc(C(F)(F)F)c2)cc1` (centres unmarked) [TCMDC-131464], 25.27%; to `COC(=O)c1cccc(CNCc2ccc(-c3ccc(-c4nc5cc(C(F)(F)F)ccc5[nH]4)cc3)cc2)c1.O=C(O)C(F)(F)F` [TCMDC-132954], -38.93%.
Regarding `CCN1CCc2c1cc(C(=O)N[C@@H](Cc1ccccc1)[C@H](O)CNC(C)(C)c1cccc(C(F)(F)F)c1)cc2N1CCCCS1(=O)=O` [TCMDC-135451], the “% Inhibition” value amounted to 62.24%.
To `C=CCOc1ccc(C2C(C(=O)OC)=C(C)NC3=C2C(=O)c2ccccc23)cc1OC` (stereo not drawn) [TCMDC-125383] belongs -17.47%; to `O=S(=O)(c1cccc2cccnc12)N1CCN(C2CCCCC2)CC1` [TCMDC-123840], 8.014%.
`CN1C(=O)C(=O)N(CCCCCON=C(N)N)C1=S` [TCMDC-139249]: the “% Inhibition” value was 12.53%.
As for `CCc1c[nH]c2c(N3CCCC3=O)cc(C(=O)N[C@@H](Cc3ccccc3)[C@H](O)CNC(C)(C)CCCC(C)C)cc12` [TCMDC-135025], the “% Inhibition” value is on record as 68.24%.
With `Cc1nnsc1C(=O)Nc1cccc(-c2cccc(-c3nc4c(C)cccc4[nH]3)c2)c1` [TCMDC-137086] the figure was -18.91%; with `CN1CCC(NCc2ccc(-c3cccc(S(=O)(=O)NCC4CCCO4)c3)cc2)CC1` (centres unmarked) [TCMDC-132242], 58.26%; with `CC(C)NCC(=O)Nc1cccc(C(=O)Nc2cccc(C(F)(F)F)c2)c1` [TCMDC-124878], 70.58%.
Take `O=C(NCc1cccc(F)c1)c1ccc(O)c(-c2cc(Cl)cc(Cl)c2)c1` [TCMDC-140157]: the “% Inhibition” value is given as -3.983%.
In the case of `COc1ccc2ncc(F)c(CCN3CC[C@H](NCc4cc(C#N)c5c(c4)OCCO5)[C@H](O)C3)c2c1` [TCMDC-136207], the “% Inhibition” value was -10.98%.
To `FC(F)(F)c1ccc2[nH]c(-c3ccc(-c4cccc(CNCc5cnn(-c6ccccc6)n5)c4)cc3)nc2c1.O=C(O)C(F)(F)F` [TCMDC-132971] belongs -20.04%.
For the compound `Cc1[nH]cc(Br)c(=O)c1-c1ccc(Oc2ccccc2)cc1` [TCMDC-136196], the “% Inhibition” value is reported as 35.13%.
To `CC1(C)[C@H]2CC[C@@H](CNc3nc(NCCc4cnc[nH]4)nc(NCc4cc(F)ccc4F)n3)[C@@H]1C2` [TCMDC-139317] belongs -2.684%.
With `COc1ccc2ncc(F)c(CCN3CCC(NCc4cc(OC)c5c(c4)OCCO5)CC3)c2n1` [TCMDC-135509] the figure was 17.67%; with `COc1ccc2[nH]c(C(=O)Nc3cccc(-c4ccc(CN(C)C)cc4)c3)cc2c1` [TCMDC-134283], -4.108%; with `N#Cc1ccc2c(c1)CN(CCC1CCC(NC(=O)c3cc4cc(OC(F)(F)F)ccc4[nH]3)CC1)CC2` (centres unmarked) [TCMDC-139160], 23.56%.
To `Cc1cc(F)ccc1N(c1nc(-c2cc(Cl)ccc2Cl)cs1)C1CCNC1` (stereo not drawn) [TCMDC-136653] belongs 19.89%.
Take `N#Cc1ccc2c(c1)CCN(CCC1CCC(NC(=O)c3cc4cccc([N+](=O)[O-])c4[nH]3)CC1)C2` (centres unmarked) [TCMDC-139188]: the “% Inhibition” value was determined as 23.84%.
With `COc1ccc(-c2ccc(NC(=O)c3ccc(Cl)cc3)cc2)cc1CN1CCCN(C)CC1` [TCMDC-132510] the figure was 104.3%.
Consider `CCn1c(-c2nonc2N)nc2cnc(Oc3cccc(NC(=O)c4ccc(OCCCN5CCCCC5)cc4)c3)cc21` [TCMDC-135764], for which the “% Inhibition” value is listed as -4.348%.
With `COc1ccc(N(C)Cc2cnc3nc(N)nc(N)c3n2)cc1` [TCMDC-137682] the figure was 5.189%; with `CN1CCC(NCc2cccc(-c3ccc(S(=O)(=O)NCCN4CCCC4)c(F)c3)c2)CC1` [TCMDC-132222], 88.17%.
In the case of `CC(C)[C@H](NC(=O)c1ccc(O)c(-c2ccc(Cl)c(Cl)c2)c1)C(=O)NCCN1CCCCC1` [TCMDC-140858], the “% Inhibition” value is recorded as 1.563%.
On to `COc1ccc2ncc(Cl)c(CCN3C[C@H](CNCc4ccc5c(n4)NC(=O)CS5)[C@H](O)C3)c2n1` [TCMDC-136241], for which the “% Inhibition” value is reported as 10.16%.
With `Cc1cccc2[nH]c(-c3cccc(-c4ccc(NC(=O)CN5CCOCC5)cc4)c3)nc12` [TCMDC-136970], the “% Inhibition” value turned out to be -20.19%.
With `CC(=O)Nc1ccc(Nc2c3ccccc3nc3ccccc23)cc1` [TCMDC-124356] the figure was 67.17%.
Regarding `O=C(/C=C/c1ccc(Cl)c(Cl)c1)NCCCCCN1CCC(NC(=O)c2ccc([N+](=O)[O-])cc2)CC1` [TCMDC-135843], the “% Inhibition” value was 15.45%.
With `Cc1cc(C2CCN(CCCCNC(=O)c3ccc(NC(=O)c4ccc(Cl)cc4)cc3)CC2)c(C)cc1OCc1ccccn1` [TCMDC-138306] the figure was 24.78%.
With `Clc1ncccc1-c1nc(NCCC(c2ccccc2)c2ccccc2)no1` [TCMDC-134181] the figure was 13.92%.
With `O=c1[nH]c2c(cc1CNC1CCCCC1)c(-c1cccc(F)c1)nn2-c1ccccc1` [TCMDC-125867] the figure was 39.49%.
Consider `COc1ccccc1NC(=O)Nc1ccc(-c2ccc(-c3nc4ccc(C(F)(F)F)cc4[nH]3)cc2)cc1` [TCMDC-133202], for which the “% Inhibition” value was -7.674%.
With `O=c1cc(NCCC(CNCc2ccc(Br)o2)NCc2cc(Br)cc(Br)c2)[nH]c2ccccc12` (centres unmarked) [TCMDC-140348] the figure was 17.71%; with `Cc1ccc(-n2cc(CNCCCn3ccnc3)c(-c3cccc(C)c3)n2)cc1` [TCMDC-124630], 80.81%; with `COc1cc(Nc2nccc(N3CCC(NC(=O)C(C)c4ccc(Cl)cc4)C3)n2)cc(OC)c1OC` (centres unmarked) [TCMDC-133623], 58.38%.
To `c1ccc(CCNCc2ccc(-c3ccc(CNC4CCN(Cc5ccccc5)CC4)cc3)nc2)cc1` [TCMDC-141649] belongs 82.96%; to `CCCCCN1CCCN(Cc2cccc(NC(=O)c3cc4ccccc4s3)c2)CC1` [TCMDC-141872], 97.12%; to `CCCC(C)N(Cc1ccc(C(C)(C)C)cc1)C(=O)c1cccc(OC)c1` (centres unmarked) [TCMDC-139783], -10.58%.
As to `CCCCCCCCCCNCC(O)c1ccc(O)c(C(=O)OC)c1` (centres unmarked) [TCMDC-132043], the “% Inhibition” value is reported as 1.141%.
Turning to `Cc1cc2[nH]c(-c3ccc(C(=O)NCCCN4CCN(c5cccc(Cl)c5)CC4)s3)nc2cc1Cl` [TCMDC-140031], the “% Inhibition” value turned out to be -0.02415%.
With `CO/C(=C\C=C\c1cc2cc(Cl)c(Cl)cc2[nH]1)C(=O)NCCCN(C)CCN(C)c1ccccc1` [TCMDC-139497], the “% Inhibition” value was determined as -12.25%.
With `CNC(=O)c1cnc(Nc2ccc(OCC(O)CN(C)C)cc2)nc1Nc1cccc([N+](=O)[O-])c1` (centres unmarked) [TCMDC-141392] the figure was 55.28%; with `COc1ccc(-n2nc(C)cc2C(=O)NCc2ccc(-c3c(C)noc3C)cc2)cc1` [TCMDC-133779], 19.66%; with `CCc1cc2c(Sc3nnc(N)s3)ncnc2s1` [TCMDC-123993], 80.67%.
Turning to `Cc1ccc(CNC(=O)c2ccc(CN3CCCN(Cc4ccsc4)CC3)cc2)cc1` [TCMDC-136451], the “% Inhibition” value stood at 11.88%.
In the case of `COC(=O)c1cc(C(O)CNC(C)CCCc2ccccc2)ccc1O` (stereo not drawn) [TCMDC-131241], the “% Inhibition” value is -5.82%.
